Compounds with a hit are over-represented: about 12% of the library has one in this group of screens.
PostGolgi yeast: phenotypic screen on post-Golgi transport, primary screen; post-Golgi transport phenotypic cell assay; inhibition, % at 10 µM; hit rate 0.9% among 98,000; AID 739, 2007;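 further: yeast cells grown in 1536-well plates; yeast grown about 18 h at 30C before absorbance read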
PostGolgi ctrl: growth inhibition of yeast control strain, primary screen, counter-screen for post-Golgi transport modulator project | efflux-deficient yeast background strain, growth absorbance A615, 16 h | inhibition, % at 10 µM | hit rate 5% among 98,000 | AID 738, 2007
D1 mod: D1 CRE-luciferase signal change, two-sided – cell-based, HEK293 D1, dopamine EC30, D1 allosteric modulator project, primary screen. D(1A) dopamine receptor (Homo sapiens), P21728. dopamine EC30 potentiation; actives deviate in either direction. hit rate 5.9% among 58,000. AID 641, 2007. B-score at 10 µM;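 active means luminescence count or its row- and column-corrected plate score outside the 99.7% band of the plate's sample wells, on either side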
Cav3 T inh: Cav3.2 calcium influx blockers – cell-based, Fluo-4 calcium fluorescence, FDSS, MLSMR library, primary screen; B-score at 10 µM; hit rate 4% among 100,000; Voltage-dependent T-type calcium channel subunit alpha-1H (Homo sapiens), O95180; Cav3.2-expressing cells; active compounds read low;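 active means single-dose well whose peak fluorescence ratio is a statistical outlier from its plate by either plate-standardised score or position-corrected B-score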
Target sequence (O95180 whole entry, looked up): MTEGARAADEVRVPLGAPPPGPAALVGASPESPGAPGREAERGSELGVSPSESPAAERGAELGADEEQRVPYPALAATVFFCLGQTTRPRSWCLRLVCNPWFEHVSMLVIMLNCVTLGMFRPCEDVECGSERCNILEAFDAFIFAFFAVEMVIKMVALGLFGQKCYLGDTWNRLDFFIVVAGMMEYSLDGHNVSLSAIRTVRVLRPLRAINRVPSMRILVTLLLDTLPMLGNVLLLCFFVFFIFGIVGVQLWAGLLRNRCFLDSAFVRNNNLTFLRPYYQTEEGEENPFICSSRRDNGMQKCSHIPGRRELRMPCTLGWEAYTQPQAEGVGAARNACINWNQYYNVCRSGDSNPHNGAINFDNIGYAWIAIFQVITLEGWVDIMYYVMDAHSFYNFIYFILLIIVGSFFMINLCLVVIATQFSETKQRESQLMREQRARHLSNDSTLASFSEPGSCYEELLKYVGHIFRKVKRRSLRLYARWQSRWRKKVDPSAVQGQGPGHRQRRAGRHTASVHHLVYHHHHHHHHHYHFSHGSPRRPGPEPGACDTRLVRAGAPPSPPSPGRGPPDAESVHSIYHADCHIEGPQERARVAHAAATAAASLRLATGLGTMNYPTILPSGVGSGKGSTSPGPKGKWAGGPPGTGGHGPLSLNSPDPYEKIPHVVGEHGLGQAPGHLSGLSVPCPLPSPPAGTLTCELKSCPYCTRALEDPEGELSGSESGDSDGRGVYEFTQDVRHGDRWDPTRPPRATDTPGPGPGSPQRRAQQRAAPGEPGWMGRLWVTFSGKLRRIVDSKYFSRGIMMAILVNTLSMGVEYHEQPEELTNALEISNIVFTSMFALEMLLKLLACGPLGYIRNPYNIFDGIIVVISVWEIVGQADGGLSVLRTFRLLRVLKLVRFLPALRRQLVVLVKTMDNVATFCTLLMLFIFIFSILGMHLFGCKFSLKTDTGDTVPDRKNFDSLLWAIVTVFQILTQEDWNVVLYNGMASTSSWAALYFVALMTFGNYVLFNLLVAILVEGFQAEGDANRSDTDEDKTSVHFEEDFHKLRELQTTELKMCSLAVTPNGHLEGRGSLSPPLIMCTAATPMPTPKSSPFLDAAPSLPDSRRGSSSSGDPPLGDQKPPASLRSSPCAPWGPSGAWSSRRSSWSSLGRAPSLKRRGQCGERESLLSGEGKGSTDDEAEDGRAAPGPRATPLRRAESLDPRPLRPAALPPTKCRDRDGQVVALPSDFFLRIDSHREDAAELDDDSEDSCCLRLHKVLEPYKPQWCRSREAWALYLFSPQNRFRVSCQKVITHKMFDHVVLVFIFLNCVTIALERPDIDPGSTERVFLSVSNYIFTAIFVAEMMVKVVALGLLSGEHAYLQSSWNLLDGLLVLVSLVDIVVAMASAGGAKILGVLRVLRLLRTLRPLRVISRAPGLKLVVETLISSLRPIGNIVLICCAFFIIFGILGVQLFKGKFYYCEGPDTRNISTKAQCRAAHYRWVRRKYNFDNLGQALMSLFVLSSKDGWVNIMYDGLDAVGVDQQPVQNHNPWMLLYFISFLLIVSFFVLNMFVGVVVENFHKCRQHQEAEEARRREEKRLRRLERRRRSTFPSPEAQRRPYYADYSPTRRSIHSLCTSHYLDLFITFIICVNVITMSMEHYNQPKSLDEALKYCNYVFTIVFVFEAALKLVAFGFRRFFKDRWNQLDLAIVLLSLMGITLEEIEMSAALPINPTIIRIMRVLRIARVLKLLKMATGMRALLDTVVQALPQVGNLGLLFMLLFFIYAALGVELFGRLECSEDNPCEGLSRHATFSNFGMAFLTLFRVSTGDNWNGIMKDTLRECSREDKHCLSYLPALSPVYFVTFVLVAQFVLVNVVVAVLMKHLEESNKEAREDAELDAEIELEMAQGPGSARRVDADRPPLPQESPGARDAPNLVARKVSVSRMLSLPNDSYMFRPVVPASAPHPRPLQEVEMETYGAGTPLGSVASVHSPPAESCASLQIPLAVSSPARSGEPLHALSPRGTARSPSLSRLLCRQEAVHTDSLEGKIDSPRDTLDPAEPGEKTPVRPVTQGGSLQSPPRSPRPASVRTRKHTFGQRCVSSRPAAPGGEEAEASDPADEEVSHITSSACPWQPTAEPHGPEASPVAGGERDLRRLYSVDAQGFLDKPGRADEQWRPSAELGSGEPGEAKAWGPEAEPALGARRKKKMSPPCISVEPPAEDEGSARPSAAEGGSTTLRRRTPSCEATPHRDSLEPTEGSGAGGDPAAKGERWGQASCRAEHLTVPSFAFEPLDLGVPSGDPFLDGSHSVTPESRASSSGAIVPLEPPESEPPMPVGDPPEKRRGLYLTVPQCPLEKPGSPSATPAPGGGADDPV
PLAP act: PLAP enzyme activators, biochemical, luminescence, HTS; Alkaline phosphatase, placental type (Homo sapiens), P05187; purified PLAP enzyme, luminescent substrate read-out; active compounds read high; activation fold at 20 µM; hit rate 1.2% among 96,000; AID 696, 2007; in the data active means activation fold above about 2
hDAT+cocaine: changed hDAT dopamine uptake under cocaine IC80, either direction, primary screen, cocaine antagonist project, cell-based, LLC-PK1 hDAT, [14C]-dopamine uptake, MLSMR | Sodium-dependent dopamine transporter (Homo sapiens), Q01959 | hit rate 1.3% among 110,000 | LLC-PK1 hDAT cells, [14C]-dopamine uptake with cocaine IC80; actives deviate in either direction | B-score at 10 µM;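 active means Z score or B-score, a plate-position-corrected score, falls beyond the plate's 99.7% confidence bounds, in either direction; inactive means both scores lie inside the 99.7% bounds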
D1 PAM confirm: D1 receptor positive allosteric modulators, retest, confirmation, cell-based, HEK293 D1, CRE-luciferase, duplicate. luminescence at 10 µM. AID 642, 2007. dopamine EC30 potentiation; active compounds read high. hit rate 88% among 2,200. shares compounds with D1 mod;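 active means luminescence in either of two replicates above the same-plate mean plus 3 SD of the low-dose dopamine control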
D1 no dopamine: D1 receptor agonism without dopamine, confirmation, mechanism study for D1 allosteric modulator project, cell-based, HEK293 D1, CRE-luciferase, secondary assay 1; shares compounds with D1 mod; hit rate 0.8% among 1,900; luminescence, no dopamine; active compounds read high; luminescence at 10 µM; AID 646, 2007; in the data active means luminescence above about 3900
Isoprot counter: counter-screen for D1 modulators: isoproterenol response in HEK293 cells; shares compounds with D1 mod; HEK293 D1 CRE-luciferase, isoproterenol EC30 counter-screen; calls only at 10 µM; hit rate 63% among 2,200; AID 647;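 active means luminescence in either replicate above plate mean of wells with a partly effective reference agonist dose plus 3 SD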;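 further: isoproterenol raises cAMP through native beta-adrenoceptor Gs so signal bypasses D1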
Of the large screens only hits and unclear results are named; the others gave an inactive call (follow-up assays come after a bar, where shown). Unless noted, no stated cut-off is given here; in the data, active means inhibition above about 30%; inactive means the rest.

Cc1[nH]n(CCC#N)c(=O)c1CC(=O)N1CCN(c2ccccc2)CC1	none (no result: D1 mod)
Brc1ccccc1-c1nnc2sc(-c3ccc4c(c3)OCCO4)nn12	PostGolgi ctrl 60, D1 mod 3.8 | D1 PAM confirm 7796 | D1 no dopamine inactive | Isoprot counter active
CCOC(=O)c1cc(-c2ccccc2)sc1N	D1 mod 12 (no result: PLAP act) | D1 PAM confirm 19816 | D1 no dopamine inactive | Isoprot counter active
CC(C)CSc1nc2c(c(=O)[nH]c(=O)n2C)n1CCc1ccccc1	D1 mod 19 | D1 PAM confirm 14104 | D1 no dopamine inactive | Isoprot counter active
CCCc1nc(N)c(C#N)c(-c2ccco2)c1CC	D1 mod 6.7 | D1 PAM confirm 9040 | D1 no dopamine inactive | Isoprot counter active
COc1ccc(OC)c(N2C(=O)C(Cl)=C(N3CCCCC3)C2=O)c1	D1 mod 8.9 | D1 PAM confirm 6148 | D1 no dopamine inactive | Isoprot counter inactive
N#Cc1cc2ccccc2nc1SCc1ccccn1	D1 mod 4.4 | D1 PAM confirm 8624 | Isoprot counter active
COc1ccc(-c2cc(C(N)=O)nc(N3CCCCCC3)n2)cc1	none (no result: D1 mod)
COC(=O)CN(c1ccccn1)S(=O)(=O)c1ccccc1	D1 mod 5.23 | D1 PAM confirm inactive | D1 no dopamine inactive | Isoprot counter inactive
COc1cc2c(cc1OC)-c1cc(Nc3ccc4c(c3)OCCO4)nc(=O)n1CC2	D1 mod 24.1 | D1 PAM confirm 13360 | D1 no dopamine inactive | Isoprot counter active
O=C(Nc1ccc(Cl)cc1C(=O)NCc1cccnc1)c1ccco1	D1 mod 10 | D1 PAM confirm 16768 | D1 no dopamine inactive | Isoprot counter active
CCN(CC)CCCN1C(=O)C(=O)/C(=C(/O)c2ccc(OC)c(Cl)c2)C1c1ccco1 (stereo not drawn)	none (no result: PostGolgi yeast, PostGolgi ctrl, Cav3 T inh, hDAT+cocaine)
COc1ccc(C2CC(=O)c3cnc(NC(=O)c4ccccc4OC)nc3C2)c(OC)c1 (stereo not drawn)	D1 mod 6.54 (no result: PLAP act) | D1 PAM confirm 15748 | D1 no dopamine inactive | Isoprot counter active
CCC(C)Nc1nc(OC)nc(N(C)C#N)n1 (stereo not drawn)	D1 mod 6.86 | D1 PAM confirm 12160 | D1 no dopamine inactive | Isoprot counter inactive
O=C(O)CCNc1cc2ccccc2cc1C(=O)O	none (no result: D1 mod)
c1ccc(Cn2nnnc2CN2CCOCC2)cc1	none (no result: D1 mod)
CC(C)CCn1c(SCc2ccc(Cl)cc2)nc2c1c(=O)[nH]c(=O)n2C	D1 mod 13.6 | D1 PAM confirm 13248 | Isoprot counter active
C=CCNc1nc2ccccc2nc1NS(=O)(=O)c1cccs1	D1 mod 6.9 | D1 PAM confirm 11704 | Isoprot counter active
COc1ccc(C(c2sc3ncnn3c2O)N2CCN(c3ccccc3F)CC2)cc1OC (stereo not drawn)	D1 mod 4.8 | D1 PAM confirm 14444 | D1 no dopamine inactive | Isoprot counter active
O=S(=O)(c1cc(-c2nc3ccccc3s2)ccc1Cl)N1CCOCC1	none (no result: D1 mod)
CCOc1ccc(CCNC(=O)CCN2C(=O)COc3ccccc32)cc1OCC	D1 mod 2.73 | D1 PAM confirm 9680 | D1 no dopamine inactive | Isoprot counter active
COCCN1CC(O)=C(c2nc3ccccc3c(=O)[nH]2)C1=N	D1 mod 6.8 (no result: PLAP act) | D1 PAM confirm inactive | D1 no dopamine inactive | Isoprot counter inactive
CCCc1cc(=O)oc2c(CN3CCCC3)c(O)ccc12	none
N#Cc1c(N)nc(SCc2ccccc2)c(C#N)c1-c1ccco1	PostGolgi ctrl 37, D1 mod 4.2 | D1 PAM confirm 9744 | D1 no dopamine inactive | Isoprot counter active
Cc1c(C(=O)Nc2ccc3c(c2)OCCO3)sc2nc(-c3ccccc3)cn12	none (no result: PostGolgi yeast, PostGolgi ctrl, PLAP act)
Cc1nn(-c2ccc(C(=O)O)cc2)c(C)c1Oc1ccccc1O	none (no result: D1 mod)
Cc1ccc(-n2c(SCc3cn4ccsc4n3)nc3ccccc3c2=O)cc1	none (no result: hDAT+cocaine)
CCOC(=O)CC1=CC(C)(CC(=O)OCC)C(C#N)(C#N)C(N)=C1C#N (stereo not drawn)	none
CCc1nc2scc(-c3ccccc3)c2c(=O)n1N	D1 mod 6.6 | D1 PAM confirm 14056 | D1 no dopamine inactive | Isoprot counter active
COc1ccccc1N1CCN(C2CCN(C(=O)c3cccs3)CC2)CC1	none (no result: PLAP act)
C/C(Cl)=C/Cn1c(SCCN2CCOCC2)nc2c1c(=O)[nH]c(=O)n2C	none
Cn1c(C(=O)N2CCN(c3ccccc3F)CC2)cc2c(=O)n(C)c3ccccc3c21	none (no result: PostGolgi yeast, PostGolgi ctrl, Cav3 T inh, PLAP act, hDAT+cocaine)
Cc1cc(-c2nsc(=O)o2)c(S(C)(=O)=O)s1	none (no result: Cav3 T inh, hDAT+cocaine)
Cc1cc(C)c(C#N)c(SCc2ccc(C#N)cc2)n1	D1 mod 7.4 (no result: Cav3 T inh) | D1 PAM confirm 7996 | D1 no dopamine inactive | Isoprot counter inactive
C/C=C/CSc1nc2c(c(=O)[nH]c(=O)n2C)n1C(C)C	D1 mod 5.97 | D1 PAM confirm 12796 | D1 no dopamine inactive | Isoprot counter active
CC(=O)C1=C(C)N=c2s/c(=C/c3ccc4c(c3)OCO4)c(=O)n2C1c1ccc(N(C)C)cc1 (stereo not drawn)	none (no result: PostGolgi yeast, PostGolgi ctrl, Cav3 T inh, PLAP act, hDAT+cocaine)
CC1CCN(c2nc3c(c(=O)[nH]c(=O)n3C)n2Cc2ccccc2Cl)CC1	PostGolgi ctrl 40, D1 mod 6.2, Cav3 T inh -4.5 (no result: PLAP act) | D1 PAM confirm 14268 | D1 no dopamine inactive | Isoprot counter active
Nc1nc2n(n1)C(c1ccccc1)CC(c1ccc(F)cc1)N2 (stereo not drawn)	D1 mod 6 | D1 PAM confirm 11012 | D1 no dopamine inactive | Isoprot counter inactive
CC1CCN(Cc2cnc(Cl)s2)CC1	none (no result: D1 mod, Cav3 T inh)
COc1ccc(-c2cc(=O)[nH][nH]2)cc1	none (no result: D1 mod)
Cn1cnc2c1c(=O)n(Cc1cccc(Br)c1)c(=O)n2C	D1 mod 11 | D1 PAM confirm 12308 | D1 no dopamine inactive | Isoprot counter active
CNC(=O)Cn1nc(-c2ccc(C)c(S(=O)(=O)N(C)C)c2)c2ccccc2c1=O	none (no result: PostGolgi yeast, PostGolgi ctrl, D1 mod, PLAP act)
